Screening data deposited in PubChem by Bradner/Qi Labs at DFCI.
CBX7 AlphaScr: blocks human CBX7 binding to H3K27me3 peptide; O95931; AlphaScreen His6-CBX7 / biotin-H3K27me3 peptide binding; active compounds read low; normalised signal (fraction of DMSO) (no concentration beside the values); actives 1.1% (n = 66,000); AID 1224903; in the data active means normalised signal below about 0.5
Target sequence (O95931 whole entry, looked up): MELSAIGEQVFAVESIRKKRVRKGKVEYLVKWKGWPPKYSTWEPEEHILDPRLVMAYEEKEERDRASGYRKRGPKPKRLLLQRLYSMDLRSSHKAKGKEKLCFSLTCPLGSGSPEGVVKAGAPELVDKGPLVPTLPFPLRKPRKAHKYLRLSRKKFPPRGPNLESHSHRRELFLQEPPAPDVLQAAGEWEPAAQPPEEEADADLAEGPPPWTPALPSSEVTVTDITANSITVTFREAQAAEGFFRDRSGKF
Of the large screens only hits and unclear results are named; the others gave an inactive call; ! = not confirmed by another sample. Shown is part of a subset that was picked to be rich in hits.

CCOC(=O)c1sc2nc(C)nc(NCc3ccc(Cl)cc3)c2c1C	none
Cc1cc(C)cc(NC(=O)CCc2c(C)nc3c(-c4ccccc4)c(C)nn3c2C)c1	none
Cc1cc2cc(CCNC(=O)CC(C)C)c(=O)[nH]c2cc1C	none
Oc1ccc(-c2nc3cnccn3c2NC2CCCC2)cc1	none
O=C(Nc1ccc(F)cc1)C1CC(=O)N(c2ccc(Cl)cc2)C1 (stereo unspecified)	none
Oc1cccc2ccc(Nc3ccccn3)nc12	CBX7 AlphaScr 0.00869
CCOC(=O)c1cnc2c(OC)cccc2c1N1CCN(c2ccccc2F)CC1	CBX7 AlphaScr 0.43
O=C(NCc1ccc2c(c1)OCO2)[C@@H](c1ccccc1)N1Cc2ccccc2C1=O	none
CCCn1cnc2cc(NCc3cccc(OC)c3OC)ccc21	none
Cc1ccc(-c2nnc(NCc3ccccc3)c3ccccc23)cc1S(=O)(=O)N1CCCCC1	none
COc1cccc(-c2nnc(NC(=O)c3ccc(S(=O)(=O)N(C)Cc4ccccc4)cc3)o2)c1	CBX7 AlphaScr 0.103
COc1ccc(OCc2nc(C#N)c(N3CCOCC3)o2)cc1	none
CCN(CC)C(=O)c1ccc2c(c1)N(Cc1cc(C)ccc1C)C(=O)c1ccccc1S2(=O)=O	none
CCN1CCN(Cc2ccc(NC(=O)CC3Oc4ccc(C)cc4NC3=O)cc2)CC1 (stereo unspecified)	none
Cc1cc(S(=O)(=O)Nc2ccc3oc4c(c3c2)CC(C(C)(C)C)CC4)ccc1Cl (stereo unspecified)	none
O=C(c1ccc2nc(-c3ccco3)c(-c3ccco3)nc2c1)N1CCc2ccccc2C1	CBX7 AlphaScr 0.015
c1ccc(-c2nc3ccccn3c2Nc2ccc3c(c2)OCCO3)nc1	CBX7 AlphaScr 0.073
O=C(Nc1nnc(-c2ccccc2)o1)c1ccc(F)c(S(=O)(=O)N2CCOCC2)c1	CBX7 AlphaScr 0.12!
COc1cccc(-c2nc(-c3cccs3)c(-c3cccs3)[nH]2)c1	none
CC(C)(C)n1cnc2cc(NCc3ccccc3Cl)ccc21	CBX7 AlphaScr 0.4
Cc1ccccc1OCc1nc(C#N)c(NCCCn2ccnc2)o1	none
COc1ccc(OC)c(CNc2sc3c(c2C(=O)Nc2cc(OC)ccc2OC)CCCC3)c1	none
Cc1nc2ccc(S(=O)(=O)N(C)CC(=O)N3CCc4ccccc43)cc2s1	none
COc1ccc(-c2nc3ncccn3c2Nc2ccc(C)cc2)cc1	none
COc1ccc(-c2nnc(NC(=O)c3ccc(S(=O)(=O)N4CCCC4)cc3)o2)c(OC)c1	none
Cc1onc(-c2c(Cl)cccc2Cl)c1C(=O)NCC1CCCO1 (stereo unspecified)	none
O=C(Nc1cc(-c2nc3ccccc3s2)ccc1Cl)c1ncn[nH]1	none
Cc1ccc(CNC(=O)C(=O)Nc2ccc3c(c2)OCO3)cc1	none
O=C(NCc1ccc(Cl)cc1)c1cc(-c2ccco2)on1	none
COc1ccccc1N1CCN(Cc2cc(Cl)c3cccnc3c2O)CC1	CBX7 AlphaScr 0.00087
CC(=O)Nc1ccc(NC(=O)C2CCN(C(=O)c3cnn(-c4ccccc4)c3-n3cccc3)CC2)cc1	none
CC(Oc1ccc(Cl)cc1Cl)C(=O)Nc1nccs1 (stereo unspecified)	none
Cc1ccc(Cl)cc1N1CCN(C(=O)C2CCN(c3nnc(-n4cccc4)s3)CC2)CC1	none
Brc1ccc(-c2cnc3ccccc3n2)cc1	none
CCCSc1oc(-c2ccc(F)cc2)nc1S(=O)(=O)c1ccc(F)cc1	none
CS(=O)(=O)c1ccc2nc(NC(=O)CCOc3ccccc3)sc2c1	none
CCc1ccc(-c2nc(C(=O)NCCC(C)C)c(C)o2)cc1	none
COc1cccc(C(=O)NCCc2cc3ccc(C)cc3[nH]c2=O)c1OC	none
CCCn1cnc2cc(NCc3cccc(OC)c3O)ccc21	none
COC(=O)c1c[nH]n2c(NC3CCC(C)CC3)c(-c3ccc(OC(C)C)c(OC)c3)nc12 (stereo unspecified)	CBX7 AlphaScr 0.12
CCOc1ccc2nc(N3CCC(C(=O)N4CCN(C)CC4)CC3)sc2c1	none
O=C1CC(c2ccc(F)cc2)Sc2ccccc2N1 (stereo unspecified)	none
Cn1c(SCC(=O)c2ccc3c(c2)CCCC3)nnc1-c1ccccc1	none
NC(=O)c1ccc(-c2ncc(-c3ccccc3)o2)cc1	CBX7 AlphaScr 0.42
Cc1ccc(CNc2ccc3c(c2)nc(C)n3C)cc1	none
CCCN(CCC)S(=O)(=O)c1ccc(C(=O)Nc2nnc(COC)o2)cc1	none
Cc1cccc(-c2nc(CSCC(=O)Nc3cc(C)ccc3C)c(C)o2)c1	none
COc1cc(OC)cc(-c2nnc(NC(=O)c3ccc(S(=O)(=O)N(C)C)cc3)o2)c1	none
O=C(Nc1nnc(-c2cccs2)o1)c1ccc(S(=O)(=O)N2CCCCC2)cc1	none
O=C(CSc1nnc(-c2cccnc2)o1)Nc1ccc(Cl)c(Cl)c1	CBX7 AlphaScr 0.47
O=C(Nc1cccc(Br)c1)c1cnc2ccccn2c1=O	none
Brc1ccc(NCc2nc3ccccc3n2CCOc2ccccc2)cc1	none
COc1ccc(-c2ccc(Cc3nc(-c4ccccc4)no3)cc2)cc1	none
Cc1nc(C)c(-c2csc(Nc3cccc(O)c3)n2)s1	none
Cc1ccc(OCC(=O)Nc2nc(-c3ccc(F)cc3F)cs2)cc1	none
CC1CC(C)CN(S(=O)(=O)c2ccc(C(=O)Nc3nnc(-c4ccc(Cl)s4)o3)cc2)C1 (stereo unspecified)	CBX7 AlphaScr 0.4
COc1ccc(-c2nnc(NC(=O)c3ccc(S(=O)(=O)N4CCCC(C)C4)cc3)o2)cc1 (stereo unspecified)	none
COc1ccccc1CNc1nc(-c2ccccc2F)nc2ccccc12	CBX7 AlphaScr 0.323
